# Source: the supplement of paper PMC6555819
# Tested on: VDR:RXRa (NR concentration 270 nM, RXRa partner concentration 90 nM)
# Experiment: PBM binding z-score (relative to random genomic background probes); higher = stronger binding; sequences stand for … in GC…GCGATTGACAGCGTAGAATGAAGG
# Method: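 Protein-binding microarray (Agilent 4x180K custom design, double-stranded 60-nt probes: 5' GC cap, 34-nt variable region, 24-nt constant primer region; full probe sequence given). Purified or IVT nuclear receptor:RXRα heterodimers (3:1 NR:RXRα, mostly 270:90 nM) or homodimers were incubated for 1 h in PBS with 2% milk and no ligand, then detected with Alexa488 antibodies. Fluorescence from o1-orientation probes (~5 replicates averaged) was converted to z-scores against 500 random hg19 background probes. Variable regions are seed direct-repeat (DR0–DR5) sites, all their single-nucleotide variants and half-site ablations.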
row,Sequence,PBM binding z-score
1,GGAACGCGGGCAAGTTGATAGCAGAGTTTGATGG,-0.834
2,CGTCCAAGGTCAAGGTCAGTAAAAGAGACTCGAA,4.65
3,CATACAGGGTCAGGTAGGCCAGAGTAGGGACGGC,3.35
4,CGTCCAAGGTCAGAGAGGTCAGTGCATGCCGAGT,7.42
5,CGAACTAGGTCAAGAGGTCAAAGTCCGCTTCCCG,6.13
6,GCTGCTAGGTCACGTTGGTCAGCTAACGGGTACG,2.29
7,TCAGACAGGTGAAGTTAACTCAGGTACGCAGTCG,0.573
8,TATACAGGGTCAAAGGCCAGACTACGAATGTCGA,4.68
9,CAAACTGGGTCAAGGTCAAAGTCGGTTTGTGCCA,5.18
10,ATCTCCAGGTAACAAGTTCAGTGAAAGAGAGGAC,2.42
11,TCTTGTAGATCAGCAGGCTAAGAAAGCTGGCCAA,-0.106
12,ATCGAAAGCTCGACGAGGTGAGTATACACCGTTT,-0.25
13,ACAGACAGGTGATTGAAGGTAACTCAGCTGGACG,-0.21
14,CGAACTAGGTCAAAACAGGACAGTGAAGGATGAT,1.99
15,ACAGACAGGTGATGAAGGTAACACAGGCTATCAT,0.561
16,GCATATAGGTAATAAAAGGTGAAAGTCCGATTGT,0.675
17,AGAATGAGGCTAAGATCAGGGAAACAGAATACAT,-0.231
18,ATCTCTAGATAAAGTTCAGTGAAAGATCGATAGA,1.03
19,AGAATGAGGTTATACGTAGATCAGGGAGGAAAGT,1.33
20,TCATATAGGTAAATGCTAGGTGCAAGTCCGATCT,0.809

row,Sequence,PBM binding z-score
1,ATCTCCAGGTAAGACTCAGTTCAGTGAAGAACGC,1.05
2,AGCATGAGGTTATTAAGATCAGGGAATTGCGGTC,2.36
3,CCCACTGGGGCAGAAAGGTTACCATACCATCCGG,0.905
4,CCTAGCAGGCCAGGGCCACTCAAGCATTTCGCTT,-1.03
5,CCTTACGGGTCACTCCTGGTTATAGCATCGGAGT,2.79
6,CCTGCTAGGTAATGGTCAGCTAATCTACAGTATG,-0.407
7,TCTAGCAGGCCAGAGTGTCACTCAAGAGGTACGG,-0.00537
8,AGTCAAAGTTCAGTACGAGGTAACGTAAAGCACG,2.89
9,ACTATTAGTTGAGACCAGGGCAACCGATAGGTTG,-0.036
10,ATCGAAAGGTCGAAGGTGAGTATACCCACCCGAA,2.91
11,TCATATAGGTAAAAGGTGAAACTCGGTGTGGTAA,2.04
12,TCAGACAGGTTAAGGTAACTCAGGTACGCAGTCG,1.53
13,TCTTGTAGATCAAGTAGGTTAAGAAAGCCTGAGT,0.698
14,ATCACTAGGTAACAAGTTCAGTGAAAGAGAGGAC,1.6
15,TCGAGTAGGTTAGGGGCAATCAGAATGGCGTCGA,0.363
16,TGAATGAGCTTAAAGATCAGGGAACGTGGCGTCG,-0.548
17,TGAATGAGGTTAAAAGATCAGGGAACGTTGCAAA,1.45
18,TAGCCTAGGTCAGATTGGGCCAGTATACGCTATA,0.524
19,TCTTGTAGATCAACAGGTTAAGAAAGCTGGCCAA,0.855
20,TCTAGTTGGCCACGGAGGTCACACACGACGGGTA,3.97
